Measurements published in PubChem BioAssay (NCATS).
Results filed as inconclusive are left out. A call without a number means that no potency is given here. More than one record can exist for a structure, and the calls need not agree. Calls of active or inactive are those of the source. Unless noted, calls come from the whole dose curve; as a rule, active = well fitted curve in the direction sought with a large enough effect; inconclusive = small, poorly fitted or top-dose-only effect, or another doubt; inactive = no such curve, though single readings can be large; an effect the other way counts as inactive or inconclusive.

Assays:
[1] = biological target: Thioredoxin reductase 1, cytoplasmic (Rattus norvegicus) (UniProt O89049); experiment: qHTS Assay for Substrates of Mammalian Selenoprotein Thioredoxin Reductase 1 (TrxR1) (AID 488772);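 note: NADPH fluorescence in the first read after selenite addition and not the 8 min delta; series mostly up to about 57 µM; a drop in NADPH fluorescence below the no-compound background marks a TrxR1 substrate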
Thioredoxin reductase 1, cytoplasmic (Rattus norvegicus), sequence (O89049 whole entry, looked up): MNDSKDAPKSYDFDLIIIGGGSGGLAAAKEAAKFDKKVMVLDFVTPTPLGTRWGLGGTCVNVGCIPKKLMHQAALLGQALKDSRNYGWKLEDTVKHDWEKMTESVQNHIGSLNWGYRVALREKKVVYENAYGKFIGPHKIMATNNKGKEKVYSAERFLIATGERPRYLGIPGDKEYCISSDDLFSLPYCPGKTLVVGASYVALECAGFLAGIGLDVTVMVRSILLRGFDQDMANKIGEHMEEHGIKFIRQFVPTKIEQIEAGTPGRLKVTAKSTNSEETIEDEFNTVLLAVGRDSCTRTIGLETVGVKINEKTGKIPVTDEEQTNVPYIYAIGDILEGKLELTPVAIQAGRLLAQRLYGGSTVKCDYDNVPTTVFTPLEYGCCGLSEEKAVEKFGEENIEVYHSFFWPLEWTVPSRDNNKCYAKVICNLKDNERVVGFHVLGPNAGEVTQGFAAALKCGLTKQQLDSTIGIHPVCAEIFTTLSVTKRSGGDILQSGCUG
Method in brief: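 Quantitative HTS in Tris-HCl buffer at pH 7.5 with EDTA and Tween-20, using rat TrxR1, 400 uM NADPH and 400 uM selenite (final). A fall in initial NADPH fluorescence relative to background marked substrate behaviour.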

[2] = biological target: Thioredoxin reductase 1, cytoplasmic (Rattus norvegicus) (UniProt O89049); experiment: qHTS Assay for Inhibitors of Mammalian Selenoprotein Thioredoxin Reductase 1 (TrxR1) (AID 488773); details: Potency: inhibition; note: nearly all actives have a fitted effect of over 40% in size; note: potency is the fitted concentration of half-maximal effect
Method in brief: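 Steps: enzyme (90 nM) plus NADPH (400 uM final), 5 min at ~22 deg C; compound added, 15 min; selenite (400 uM final) added; fluorescence followed for 8 min. Concentration-response curves derived from the normalized delta values.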

[3] = biological target: Flap endonuclease 1 (Homo sapiens) (UniProt P39748); experiment: qHTS Validation Assay for the Inhibitors of Human Flap endonuclease 1 (FEN1) (AID 488816)
Flap endonuclease 1 (Homo sapiens), sequence (P39748 whole entry, looked up): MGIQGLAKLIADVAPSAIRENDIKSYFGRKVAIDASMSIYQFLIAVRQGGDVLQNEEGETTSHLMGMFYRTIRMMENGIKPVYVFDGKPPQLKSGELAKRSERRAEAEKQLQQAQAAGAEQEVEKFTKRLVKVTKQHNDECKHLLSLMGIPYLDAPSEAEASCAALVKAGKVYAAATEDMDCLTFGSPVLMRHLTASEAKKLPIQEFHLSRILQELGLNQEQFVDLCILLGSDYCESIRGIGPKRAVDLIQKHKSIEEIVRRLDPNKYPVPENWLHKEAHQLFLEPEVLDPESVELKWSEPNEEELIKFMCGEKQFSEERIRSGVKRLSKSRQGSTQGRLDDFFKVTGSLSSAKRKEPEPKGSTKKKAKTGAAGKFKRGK
Method in brief: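 Human FEN1 (10 nM) preincubated 15 min at room temperature with compounds, then flap DNA substrate added at 50 nM final. Fluorescence read at 0 and 15 min; concentration-response fitted with four-parameter Hill equation.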

[4] = biological target: M-phase phosphoprotein 8 (Homo sapiens) (UniProt Q99549); experiment: qHTS Validation Assay for Inhibitors for MPP8 Chromodomain Interactions with Methylated Histone Tails (AID 488949); note: nearly all actives have a fitted effect of over 55% in size; note: potency is the fitted concentration of half-maximal effect
M-phase phosphoprotein 8 (Homo sapiens), sequence (Q99549 whole entry, looked up): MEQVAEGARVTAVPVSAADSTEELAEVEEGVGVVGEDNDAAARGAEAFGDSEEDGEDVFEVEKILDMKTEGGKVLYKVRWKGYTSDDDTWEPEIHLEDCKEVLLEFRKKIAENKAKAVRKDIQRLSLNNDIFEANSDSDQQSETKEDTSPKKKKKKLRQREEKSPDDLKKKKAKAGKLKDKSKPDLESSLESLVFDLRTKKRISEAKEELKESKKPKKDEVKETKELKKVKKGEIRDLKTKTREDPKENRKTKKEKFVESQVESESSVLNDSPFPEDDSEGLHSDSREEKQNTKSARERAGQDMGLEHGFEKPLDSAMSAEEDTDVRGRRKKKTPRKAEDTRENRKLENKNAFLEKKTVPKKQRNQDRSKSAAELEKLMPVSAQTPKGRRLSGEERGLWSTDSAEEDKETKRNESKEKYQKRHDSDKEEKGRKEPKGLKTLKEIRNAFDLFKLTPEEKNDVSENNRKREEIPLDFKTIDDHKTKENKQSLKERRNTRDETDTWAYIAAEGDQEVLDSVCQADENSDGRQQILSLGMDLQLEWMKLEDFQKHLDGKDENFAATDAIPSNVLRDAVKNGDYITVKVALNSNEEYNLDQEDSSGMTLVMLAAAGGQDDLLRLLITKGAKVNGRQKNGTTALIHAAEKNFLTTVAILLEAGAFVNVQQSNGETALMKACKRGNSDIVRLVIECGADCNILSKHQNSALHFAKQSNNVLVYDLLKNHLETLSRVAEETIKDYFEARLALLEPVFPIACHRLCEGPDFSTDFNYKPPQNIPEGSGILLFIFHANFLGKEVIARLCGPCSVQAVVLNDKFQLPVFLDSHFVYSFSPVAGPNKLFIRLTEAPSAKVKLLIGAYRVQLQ
Method in brief: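 MPP8 (50 nM) was preincubated with biotinylated H3(1-18)K9me3 peptide (50 nM) in PBS pH 7.4, 0.01% Tween-20 for 30 min at room temperature, then with compounds for 30 min; binding was detected by AlphaScreen.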

[5] = biological target: Chromobox protein homolog 1 (Homo sapiens) (UniProt P83916); experiment: qHTS Validation Assay for Inhibitors of HP1-beta Chromodomain Interactions with Methylated Histone Tails (AID 488953); note: nearly all actives have a fitted effect of over 50% in size; note: potency is the fitted concentration of half-maximal effect
Chromobox protein homolog 1 (Homo sapiens), sequence (P83916 whole entry, looked up): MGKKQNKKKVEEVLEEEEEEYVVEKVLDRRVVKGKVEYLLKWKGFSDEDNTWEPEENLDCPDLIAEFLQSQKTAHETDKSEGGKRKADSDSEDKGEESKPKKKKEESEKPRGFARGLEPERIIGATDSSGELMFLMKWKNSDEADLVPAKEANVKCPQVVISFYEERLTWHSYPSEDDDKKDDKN
Method in brief: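 HP1-beta (50 nM) preformed 30 min with biotinylated H3(1-18)K9me3 peptide (50 nM) in PBS pH 7.4, 0.01% Tween-20. Compounds added for 30 min at room temperature. Complex disruption read by AlphaScreen with streptavidin donor/nickel chelate acceptor beads (10 ug/mL each).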

[6] = biological target: Methanococcus maripaludis chaperonin (MmCpn) (UniProt Q6LX38); experiment: High-Throughput Screening for Modulators of Cytosolic Chaperonin Activity: MmCpn Primary Screen (AID 488978);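 note: 50 nM MmCpn enzyme hydrolysing 30 µM ATP at 37 °C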
Method in brief: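 MmCpn (50 nM final) was preincubated with compound 5 min at RT, then 30 uM ATP (final) was added and the reaction ran 10 min at 37C. ADP produced was detected by Transcreener HTRF (ex 320 nm; em 590/665 nm).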

[7] = biological target: Thyrotropin receptor (Homo sapiens) (UniProt P16473); experiment: qHTS Assay for Antagonists of the Thyroid Stimulating Hormone Receptor (AID 488980); note: series mostly up to about 58 µM
Method in brief: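 HEK293 cells transfected with human TSHR, suspended in HEPES-buffered HBSS with 70 uM RO 20-1724, were treated with compounds plus TSH at EC80 (4 nM final). cAMP was measured by competitive HTRF (cryptate anti-cAMP antibody, cAMP-d2 acceptor).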

[8] = biological target: D(1A) dopamine receptor (Homo sapiens) (UniProt P21728); experiment: HTS Assay for Allosteric Agonists of the Human D1 Dopamine Receptor: Primary Screen for Agonists (AID 488981)
D(1A) dopamine receptor (Homo sapiens), sequence (P21728 whole entry, looked up): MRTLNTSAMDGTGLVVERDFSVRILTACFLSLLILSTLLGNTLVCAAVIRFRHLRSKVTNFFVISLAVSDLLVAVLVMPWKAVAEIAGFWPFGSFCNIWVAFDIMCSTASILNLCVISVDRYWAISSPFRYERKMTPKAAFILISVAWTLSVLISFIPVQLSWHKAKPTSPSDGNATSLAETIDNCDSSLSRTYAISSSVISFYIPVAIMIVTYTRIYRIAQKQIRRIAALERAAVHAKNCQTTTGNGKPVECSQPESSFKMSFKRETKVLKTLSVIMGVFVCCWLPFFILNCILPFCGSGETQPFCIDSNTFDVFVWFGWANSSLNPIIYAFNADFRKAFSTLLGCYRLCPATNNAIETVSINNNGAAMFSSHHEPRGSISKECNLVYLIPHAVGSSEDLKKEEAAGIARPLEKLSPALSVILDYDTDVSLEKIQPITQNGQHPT
Method in brief: (§1)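 Tetracycline-induced HEK293 Trex D1 cells with forced coupling to calcium, loaded with no-wash calcium dye; kinetic fluorescence read 180 s after compound addition for agonism, then a further 180 s after an EC20 dopamine challenge for potentiation.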

[9] = biological target: D(1A) dopamine receptor (Homo sapiens) (UniProt P21728); experiment: HTS Assay for Allosteric Agonists of the Human D1 Dopamine Receptor: Primary Screen for Potentiators (AID 488982); note: potency is the fitted concentration of half-maximal effect
Method in brief: as §1

[10] = biological target: D(1A) dopamine receptor (Homo sapiens) (UniProt P21728); experiment: HTS Assay for Allosteric Agonists of the Human D1 Dopamine Receptor: Primary Screen for Antagonists (AID 488983);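 note: calcium flux response to an EC80 dopamine challenge measured with no-wash dye; nearly all actives have a fitted effect of over 65% in size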; note: potency is the fitted concentration of half-maximal effect
Method in brief: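 Tetracycline-induced HEK293 T-REx D1 line, force-coupled to calcium flux, read with no-wash calcium dye. Compound added after 10 s baseline, read 180 s for agonism, then EC80 dopamine added and read a further 180 s.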

[11] = Validation screen for small molecules that induce genotoxicity in human embryonic kidney (HEK293T) cells expressing luciferase-tagged ELG1 (AID 493106)
Method in brief: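 HEK293T cells expressing luciferase-tagged ELG1, 2,000 cells/well, exposed to compound 16 hr at 37 °C, 5% CO2. Luciferase read after ONE-Glo, 30 min at room temperature; increased signal indicates genetic stress.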

[12] = biological target: ATPase family AAA domain-containing protein 5 (Homo sapiens) (UniProt Q96QE3); experiment: Validation screen for small molecules that inhibit ELG1-dependent DNA repair in human embryonic kidney (HEK293T) cells expressing luciferase-tagged ELG1 (AID 493107); note: nearly all actives have a fitted effect of over 70% in size; note: potency is the fitted concentration of half-maximal effect
ATPase family AAA domain-containing protein 5 (Homo sapiens), sequence (Q96QE3 whole entry, looked up, the tested form may be a part): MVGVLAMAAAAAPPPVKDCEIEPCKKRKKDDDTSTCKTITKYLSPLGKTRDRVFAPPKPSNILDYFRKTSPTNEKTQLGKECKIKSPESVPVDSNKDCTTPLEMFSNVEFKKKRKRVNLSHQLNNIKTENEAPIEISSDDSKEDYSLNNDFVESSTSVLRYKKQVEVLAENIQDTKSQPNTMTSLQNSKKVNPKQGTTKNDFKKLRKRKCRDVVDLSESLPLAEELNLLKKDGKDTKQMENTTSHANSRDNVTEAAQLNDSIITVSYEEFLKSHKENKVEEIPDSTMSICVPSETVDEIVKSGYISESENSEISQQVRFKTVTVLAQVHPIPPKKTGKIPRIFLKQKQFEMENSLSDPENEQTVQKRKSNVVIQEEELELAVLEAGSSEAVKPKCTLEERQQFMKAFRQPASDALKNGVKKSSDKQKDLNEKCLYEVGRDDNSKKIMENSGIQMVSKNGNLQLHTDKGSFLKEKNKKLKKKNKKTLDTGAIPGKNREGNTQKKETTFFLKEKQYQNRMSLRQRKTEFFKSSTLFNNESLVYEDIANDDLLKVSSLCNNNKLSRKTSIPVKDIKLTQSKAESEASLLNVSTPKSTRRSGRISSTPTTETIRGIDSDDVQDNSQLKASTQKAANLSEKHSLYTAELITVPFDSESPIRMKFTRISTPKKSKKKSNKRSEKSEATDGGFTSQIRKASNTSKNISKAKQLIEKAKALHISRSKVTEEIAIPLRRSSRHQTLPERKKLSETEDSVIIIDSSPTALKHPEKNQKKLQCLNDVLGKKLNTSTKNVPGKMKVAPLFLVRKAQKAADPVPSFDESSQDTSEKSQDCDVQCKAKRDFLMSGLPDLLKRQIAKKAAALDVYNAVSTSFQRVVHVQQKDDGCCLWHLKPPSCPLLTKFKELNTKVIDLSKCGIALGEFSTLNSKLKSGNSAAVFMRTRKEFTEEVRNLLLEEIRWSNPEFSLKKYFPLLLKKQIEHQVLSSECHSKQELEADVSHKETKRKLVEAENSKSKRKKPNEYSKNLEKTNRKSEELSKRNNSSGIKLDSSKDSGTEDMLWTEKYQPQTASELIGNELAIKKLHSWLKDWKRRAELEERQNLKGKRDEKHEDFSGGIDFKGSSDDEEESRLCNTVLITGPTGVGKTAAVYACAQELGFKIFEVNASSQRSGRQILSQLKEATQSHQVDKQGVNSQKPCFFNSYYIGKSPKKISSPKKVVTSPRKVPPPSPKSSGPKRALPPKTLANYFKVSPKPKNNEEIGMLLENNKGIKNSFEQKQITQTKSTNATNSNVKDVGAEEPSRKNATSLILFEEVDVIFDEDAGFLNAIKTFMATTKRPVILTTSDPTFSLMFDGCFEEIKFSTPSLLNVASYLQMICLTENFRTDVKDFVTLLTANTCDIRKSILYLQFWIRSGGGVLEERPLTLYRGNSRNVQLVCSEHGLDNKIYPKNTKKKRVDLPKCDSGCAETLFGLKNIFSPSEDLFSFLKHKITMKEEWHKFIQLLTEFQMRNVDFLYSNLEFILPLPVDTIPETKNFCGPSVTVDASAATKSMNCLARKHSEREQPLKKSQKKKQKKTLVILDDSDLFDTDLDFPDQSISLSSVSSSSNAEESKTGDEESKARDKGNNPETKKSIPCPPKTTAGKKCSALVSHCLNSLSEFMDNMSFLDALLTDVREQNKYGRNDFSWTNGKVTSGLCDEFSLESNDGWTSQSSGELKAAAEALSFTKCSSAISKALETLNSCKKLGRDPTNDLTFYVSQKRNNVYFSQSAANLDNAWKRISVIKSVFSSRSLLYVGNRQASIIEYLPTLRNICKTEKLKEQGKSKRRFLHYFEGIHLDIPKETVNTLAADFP
Method in brief: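 HEK293T cells expressing luciferase-tagged ELG1, 2,000 per well, treated with 5-fluorouridine plus compound for 16 h at 37 C. ONE-Glo luminescence after 30 min at room temperature reports ELG1 reporter level.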

[13] = biological target: Thyrotropin-releasing hormone receptor (Homo sapiens) (UniProt P34981); experiment: qHTS for Small Molecule Agonists and Allosteric Enhancers of Human TRH Receptor: Validation Screen for Agonists (AID 493127;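 active = calcium activation more than 3 SD above the typical response in the agonist read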); details: TRH receptor agonist cell assay; at 2 µM; stronger effect = higher value
Thyrotropin-releasing hormone receptor (Homo sapiens), sequence (P34981 whole entry, looked up): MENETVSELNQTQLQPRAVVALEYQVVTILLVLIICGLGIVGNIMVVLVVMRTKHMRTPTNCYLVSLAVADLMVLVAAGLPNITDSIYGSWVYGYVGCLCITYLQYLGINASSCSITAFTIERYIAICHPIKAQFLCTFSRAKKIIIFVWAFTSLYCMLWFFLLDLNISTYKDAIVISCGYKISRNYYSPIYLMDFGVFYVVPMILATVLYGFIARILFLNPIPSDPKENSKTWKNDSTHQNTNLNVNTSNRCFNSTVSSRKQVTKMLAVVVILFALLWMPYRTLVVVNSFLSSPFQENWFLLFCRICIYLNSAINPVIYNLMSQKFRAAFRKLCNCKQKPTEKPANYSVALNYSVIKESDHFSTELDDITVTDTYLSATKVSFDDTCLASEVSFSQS
Method in brief: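 TRHR cells loaded with fluo-8 calcium dye; FDSS kinetic fluorescence (Ex 480/Em 530) read at 1 s/cycle after 23 nL compound addition. Agonist-mode calcium response recorded before the 10 nM TRH (EC20) addition.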

[14] = Nrf2 qHTS screen for inhibitors: Validation (AID 493153; active = well fitted inhibition curve with a large enough effect in the main read-out, with a control signal flat, not every such curve was filed as active); details: Potency: luciferase luminescence; viability change: measured here: cytotoxicity max response
Method in brief: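 A549 cells carrying ARE-firefly luciferase reporter, 5000 cells/well in 5% FBS OPTI-MEM, treated with compound over a concentration series for 18-24 h at 37 C. Luciferase luminescence gave Nrf2 activity; CellTiter-Fluor fluorescence gave viability.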

[15] = qHTS for Inhibitors of Cell Surface uPA Generation: Validation Assay (AID 493164)
Method in brief: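 RAW 264.7 cells (4000/well) were plated overnight, then exposed for 18 h at 37 C, 5% CO2 to compounds in a 7-point 1:5 titration (2.45 nM–38.3 uM final). Intracellular ATP was read by ATP-Lite luminescence.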

[16] = biological target: Galactokinase (Homo sapiens) (UniProt P51570); experiment: qHTS Validation Assay for Inhibitors of Human Galactokinase (GALK) (AID 493189)
Galactokinase (Homo sapiens), sequence (P51570 whole entry, looked up): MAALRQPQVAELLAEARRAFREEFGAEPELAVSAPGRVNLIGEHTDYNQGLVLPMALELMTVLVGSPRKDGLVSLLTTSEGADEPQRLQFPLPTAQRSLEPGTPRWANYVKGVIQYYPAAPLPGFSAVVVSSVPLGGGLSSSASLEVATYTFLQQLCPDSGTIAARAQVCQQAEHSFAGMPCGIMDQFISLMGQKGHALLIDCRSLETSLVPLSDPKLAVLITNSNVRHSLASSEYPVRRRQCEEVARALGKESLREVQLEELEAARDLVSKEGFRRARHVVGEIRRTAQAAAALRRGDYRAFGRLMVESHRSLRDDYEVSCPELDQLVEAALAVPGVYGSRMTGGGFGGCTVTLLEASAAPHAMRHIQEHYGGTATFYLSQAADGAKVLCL
Method in brief: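 GALK (5 nM) with 35 uM ATP and 100 uM galactose in HEPES pH8.0, MgCl2, NaCl, DTT, BSA; 1 h at room temperature. Residual ATP read by Kinase-Glo Plus luminescence after 10 min.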

[17] = Validation screen for small molecules that induce DNA re-replication in SW480 colon adenocarcinoma cells (AID 504364)
Method in brief: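 SW480 cells (250/well) exposed 48 h at 37 C, 5% CO2, then Hoechst-stained 40 min. Nuclear DNA content imaged by fluorescence scanning (405 nm excitation, 500-530 nm emission); re-replication scored as increased nuclei with elevated intensity.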

[18] = biological target: Transient receptor potential cation channel subfamily V member 1 (Homo sapiens) (UniProt Q8NER1); experiment: HTS Assay for Compounds that Act as Enhancers of the Vanilloid Receptor 1 (AID 488979)
Method in brief: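 TRPV1 cells loaded with Fluo-8 calcium dye; compound added and Ca2+ signal (ex 480/em 520 nm) followed 3 min, then capsaicin at EC20 added and read 2 more min to detect enhancement.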

[19] = biological target: Tyrosyl-DNA phosphodiesterase 1 (Homo sapiens) (UniProt Q9NUW8); experiment: Confirmation Assay for Inhibitors of Tyrosyl-DNA Phosphodiesterase (TDP1) (AID 489007); details: recombinant human TDP1 enzymatic activity, dose-response; note: potency is the fitted concentration of half-maximal effect; nearly all actives have a fitted effect of over 40% in size
Method in brief: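 Recombinant human Tdp1 (1 nM final), expressed in E. coli, preincubated 15 min with compound. Then 15 nM 5'-biotin/3'-phosphotyrosine-FITC DNA substrate added for 5 min at room temperature. AlphaScreen beads (10 ug/ml) added for 10 min; cleavage gives signal loss.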

Compound | outcome [1] | Potency [2] | Potency [3] | Potency [4] | Potency [5] | outcome [6] | outcome [7] | Potency [8] | Potency [9] | Potency [10] | Potency [11] | Potency [12] | activation [13] | Potency [14] | viability change [14] [%] | outcome [15] | outcome [16] | Potency [17] | outcome [18] | Potency [19]
Oc1ccc2c3c1O[C@H]1c4[nH]c5ccccc5c4C[C@@]4(O)C(C2)N(CC2CC2)CCC314 (stereo not given in full) | inactive | inactive | inactive | inactive | inactive | inactive | inactive | inactive | inactive | inactive | inactive | inactive | 1.69% (inactive) | inactive | -8.87 | inactive | inactive | inactive | – | –
NC(=O)COc1c(F)cc(SCCNS(=O)(=O)c2ccccc2)cc1F | inactive | inactive | inactive | inactive | inactive | inactive | inactive | – | inactive | inactive | inactive | inactive | 0% (inactive) | – | – | – | inactive | inactive | inactive | –
Ic1ccccc1CNC1C2CCN(CC2)C1C(c1ccccc1)c1ccccc1 (stereo not given) | inactive | inactive | inactive | inactive | 44.7 µM (active) | inactive | inactive | – | 4.11 µM (active) | – | inactive | 16.4 µM (active) | 2.31% (inactive) | – | – | inactive | – | – | – | –
NC(=O)c1cc(N2CC2)c([N+](=O)[O-])cc1[N+](=O)[O-] | inactive | inactive | inactive | inactive | inactive | inactive | inactive | inactive | inactive | inactive | inactive | inactive | 0.0625% (inactive) | – | – | inactive | – | – | inactive | –
Clc1cc(I)cc(Cl)c1NC1=NCCN1 | inactive | inactive | inactive | inactive | inactive | inactive | inactive | inactive | inactive | inactive | inactive | inactive | 1.69% (inactive) | inactive | 9.07 | inactive | inactive | – | inactive | –
NCCc1c[nH]c2ccc(C(N)=O)cc12 | inactive | inactive | inactive | inactive | inactive | inactive | inactive | inactive | – | inactive | inactive | inactive | 1.5% (inactive) | inactive | 4.69 | inactive | inactive | inactive | inactive | –
COc1ccc2c(c1)/C(=C/c1cnc[nH]1)C(=O)N2 | inactive | inactive | inactive | 44.7 µM (active) and inactive | inactive | inactive | inactive | – | inactive | inactive | – | – | 0.562% (inactive) | – | – | inactive | inactive | – | inactive | –
C=CCN1CC[C@]23c4c5ccc(O)c4O[C@H]2/C(=N/NC(=O)c2ccccc2)CC[C@@]3(O)[C@H]1C5 | inactive | inactive | inactive | inactive | inactive | inactive | inactive | inactive | inactive | inactive | inactive | inactive | 1.44% (inactive) | inactive | 7.77 | – | – | inactive | inactive | –
N=C(N)c1ccc(CS(=O)(=O)F)cc1 | inactive | inactive | inactive | inactive | inactive | inactive | – | inactive | inactive | inactive | inactive | inactive | – | – | – | inactive | – | – | – | –
CCCn1c(=O)c2[nH]c(C3CCCC3)nc2n(CCCOC(=O)c2ccc(S(=O)(=O)F)cc2)c1=O | inactive | inactive | inactive | inactive | inactive | inactive | inactive | inactive | inactive | inactive | inactive | inactive | -5.75% (inactive) | inactive | -2.37 | inactive | inactive | inactive | inactive | –
CN1CCC(c2c[nH]c3ccc(O)cc23)CC1 | inactive | inactive | inactive | inactive | inactive | inactive | inactive | inactive | inactive | 6.31 µM (active) | inactive | inactive | 1% (inactive) | inactive | -1.47 | inactive | inactive | – | inactive | –
CC(N)c1cccc(Cl)c1Cl (stereo not given) | inactive | inactive | inactive | inactive | inactive | inactive | inactive | – | inactive | inactive | inactive | inactive | -0.188% (inactive) | – | – | inactive | – | – | inactive | –
O=C(O)c1cc[c]([Hg][Cl])cc1 | inactive | 299 nM (active) | inactive | 5.32 µM (active) | 39.8 µM (active) | inactive | inactive | inactive | inactive | inactive | inactive | – | 1.5% (inactive) | – | – | inactive | – | inactive | inactive | 56.2 µM (active)
NC(C(=O)O)c1cc(=O)[nH]o1 (stereo not given) | inactive | inactive | inactive | inactive | inactive | inactive | inactive | inactive | inactive | inactive | inactive | inactive | 0.688% (inactive) | inactive | -7.19 | inactive | – | inactive | inactive | –
OC1CCCCC1N1CCC(c2ccccc2)CC1 (stereo not given) | inactive | inactive | inactive | inactive | inactive | inactive | inactive | inactive | inactive | inactive | inactive | inactive | -3.5% (inactive) | inactive | -3.18 | inactive | inactive | – | inactive | –
C[C@H](Cc1ccc2c(c1)OC(C(=O)O)(C(=O)O)O2)NC[C@H](O)c1cccc(Cl)c1 | inactive | inactive | inactive | inactive | inactive | inactive | inactive | inactive | inactive | inactive | inactive | inactive | 0.625% (inactive) | inactive | 0.983 | inactive | inactive | inactive | inactive | –
